Assay outcomes deposited in PubChem by National Center for Advancing Translational Sciences (NCATS).
This is a sample that favours compounds with a hit; in the whole collection about 11% have one here.
Vaccinia Venus – qHTS for Stage-Specific Inhibitors of Vaccinia Orthopoxvirus: Venus Reporter Primary qHTS; Vaccinia virus Venus reporter expression, fluorescence; Potency, µM (highest dose often 36.5 µM), without a hit: top-dose activity change, negative = inhibition, hits mostly inhibitors; hit rate 0.46% among 330,000; calls by dose curve; tested in A549 cells; further: on the % scale 0 is the no-effect control and ±100 the full control effect; nearly all actives have a fitted effect of over 30% in size
NS1 inh – qHTS Assay for Inhibitors of Influenza NS1 Protein Function. hit rate 0.4% among 270,000. Potency, µM (series often up to 46.1 µM), for inactives: at the top dose activity, positive = more growth; calls by dose curve; further: actives are rising curves; nearly all actives have a fitted effect of over 50% in size
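Growth recovery, yeast-based: influenza A NS1 expressed in S. cerevisiae causes slow growth, and suppressors are detected by OD600. The parent strain without NS1 is used as positive control.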
Pf growth 96h – Primary qHTS for delayed death inhibitors of the malarial parasite plastid, 96 hour incubation; hit rate 6.9% among 320,000; AID 504834, 2011; Potency, µM (titrated, usually from 28.7 µM), for the others: at the highest dose activity change, negative = inhibition, actives largely listed as inhibitors; P. falciparum luciferase reporter growth, 96 h; further: on the % scale 0 is the no-effect control and ±100 the full control effect
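Cell-based qHTS: luciferase-tagged P. falciparum in erythrocytes (2% hematocrit, 0.05% parasitemia final) incubated with compounds for 96 hours, 37 C, 5% CO2; luciferase detection reagent then added and luminescence measured.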
Pf growth 48h – Primary qHTS for delayed death inhibitors of the malarial parasite plastid, 48 hour incubation. Potency, µM (doses to about 28.7 µM), for inactives: at the highest dose activity change, negative = inhibition, actives largely listed as inhibitors. AID 504832, 2011. hit rate 5.9% among 310,000. P. falciparum luciferase growth in erythrocytes, 48 h; further: on the % scale 0 is the no-effect control and ±100 the full control effect
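Luminescence readout; reporter = integrated firefly luciferase in P. falciparum. RBC culture at 2% hematocrit, 0.1% parasitemia final, 37 C/5% CO2; decreased signal taken as growth inhibition.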
HCV inhibitor – qHTS Assay for Inhibitors of Hepatitis C Virus (HCV); Huh7.5.1 HCVcc-Cre infection, luciferase reporter, 44 h; hit rate 3.4% among 340,000; Potency, µM (series often up to 41.8 µM), for inactives: at the highest dose activity change, negative = inhibition, most hits filed as inhibitors; AID 651820, 2012; further: on the % scale 0 is the no-effect control and ±100 the full control effect
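HCVcc-Cre virus at an moi near 0.5 was added right after compound to cells cultured 4 h from seeding (1,000 cells/well). Luciferase activity was determined 44 h later, 15 min after substrate addition at RT.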
Vaccinia mCherry – qHTS for Stage-Specific Inhibitors of Vaccinia Orthopoxvirus: mCherry Reporter Primary qHTS; AID 720579, 2013; hit rate 0.63% among 310,000; Vaccinia virus mCherry reporter infection, fluorescence; Potency, µM (titrated, usually from 36.5 µM), for inactives: top-dose activity change, negative = inhibition, most hits filed as inhibitors; calls by dose curve; tested in A549 cells; further: on the % scale 0 is the no-effect control and ±100 the full control effect; nearly all actives have a fitted effect of over 35% in size
Starred values were filed as active, the others as inactive; i = inactive; ? = inconclusive; . = no result given. Unless noted, the call rests on the fitted dose curve; in most records, active means well fitted inhibition curve with a large enough effect; inconclusive means small, poorly fitted or top-dose-only effect, or another doubt; inactive means no such curve, though single readings can be large or run the other way. Potency means the concentration at half of the fitted maximal effect.

SMILES	Vaccinia Venus	NS1 inh	Pf growth 96h	Pf growth 48h	HCV inhibitor	Vaccinia mCherry
CCCCC(O)(c1ccccc1)C(CN1CCOCC1)c1ccccc1 (stereo not drawn)	.	-0.9%	26.8%	?	?	.
O=C(CCSc1nc2ccccc2s1)N/N=C/c1c(O)ccc2ccccc12	.	?	2.94µM*	?	3.16µM*	.
Cc1ccc(O)cc1 (tested in a mixture with another compound)	.	19.0%	.	.	.	.
COc1ccc(S(=O)(=O)N2CCC(C(=O)N[C@@H](C)C(=O)NCc3cccc(OC)c3)CC2)cc1	.	-23.3%	?	16.0%	-2.7%	.
O=C(N/N=C1/CN2CCC1CC2)c1cc2ccccc2cc1O	.	7.0%	31.6%	13.1µM*	4.0%	.
O=C(COc1ccc(S(=O)(=O)NC2CCCCC2)cc1Cl)Nc1ccc2c(c1)OCO2	.	-2.5%	10.4µM*	.	?	.
CCn1c(C)c(C)c2cc(C(=O)NCCc3ccc(C)cc3)ccc21	-1.8%	.	.	.	.	-7.8%
C#CCOCCOCCOCCNc1nc(N2CCN(C(=O)C(Cc3ccc(O)cc3)n3cc(C(N)CC(C)C)nn3)CC2)nc(N2CCN(C(=O)C(Cc3cc4ccccc4[nH]3)n3cc(C(N)Cc4ccc(O)cc4)nn3)CC2)n1 (stereo not drawn)	.	4.4%	13.1µM*	?	.	.
CCN1CC(CN(C)Cc2nc(-c3cccs3)no2)CC1=O (stereo not drawn)	-4.4%	0.6%	11.7µM*	-0.1%	3.2%	i
Cc1cc2c3c(c1)C1(C(=O)N3C(C)(C)CC2C)C(C#N)=C(N)Oc2cc(O)ccc21 (stereo not drawn)	.	-2.5%	.	11.7µM*	?	.
COc1ccc(/C=N/NC(=O)CCSc2nc3ccccc3s2)cc1OC	.	-5.6%	?	-21.6%	10µM*	.
C[C@]12CCC3C(C=CC4=CC(=O)CC[C@]43C)C1CC[C@]2(O)CCC(=O)O (stereo partly drawn)	-20.8%	.	.	.	.	-12.1%
Cc1ccc2c(c1)C1C[N+](C)(CC(=O)c3ccc(Cl)cc3Cl)CCC1N2C(=O)c1ccc(F)cc1 (stereo not drawn)	.	.	.	.	12.6µM*	.
COc1ccc(CNc2nc(-c3cccnc3)nn2C(=O)CC(C)C)cc1	0.5%	.	42.9%	24.7%	?	-13.3%
COC(=O)c1cc(C(=O)OCC(=O)N(C)C2CCS(=O)(=O)C2)cc([N+](=O)[O-])c1 (stereo not drawn)	2.4%	.	8.0%	8.5%	6.3%	-5.5%
O=C(Nc1ccc(F)c(Cl)c1)c1cc(C2CCCCN2C(=O)c2ccc(Cl)cc2)on1 (stereo not drawn)	-4.1%	.	.	.	.	0.1%
Cc1ccc(NC(=O)CSc2nnc(COc3ccc(C#N)cc3)n2-c2ccccc2)cc1C	-11.6%	-40.6%	10.4µM*	?	?	-14.3%
Cn1c(=NC(=O)CS(=O)(=O)c2ccccc2)sc2cc([N+](=O)[O-])ccc21	-11.3%	.	?	11.7µM*	-12.3%	-4.0%
CN(C1CCCCC1)S(=O)(=O)c1ccc(=S)[nH]c1	-0.4%	.	?	?	8.7%	-15.9%
O=C(NCC(c1ccco1)N1CCCCC1)c1cccs1 (stereo not drawn)	-1.5%	.	.	.	4.0%	-9.6%
CCOc1ccc(-n2c(Cc3cc(=O)[nH]c(=O)[nH]3)nnc2SC(C)C)cc1	.	?	?	1.7%	14.3%	.
CC(C)(C)N=C1NN=C(c2ccc(S(=O)(=O)N3CCCCC3)cc2)CS1	-5.8%	.	?	3.7µM*	?	-29.4%
Cc1ccccc1NC(=O)c1cccc(N2C(=O)C3C4CC(C(Br)C4Br)C3C2=O)c1 (stereo not drawn)	.	17.6%	9.28µM*	-24.8%	6.4%	.
CCCCCc1cc(=O)oc2c(C(CCN3CCN(c4ccccc4)CC3)c3ccc(N(C)C)cc3)c(OC)cc(OC)c12 (stereo not drawn)	-19.1%	7.9%	?	?	-6.0%	-13.9%
COc1ccc(-n2c(SCC3OCCO3)nc3c(sc(=S)n3-c3ccccc3)c2=O)cc1OC	-16.2%	.	-56.5%	-18.8%	?	-3.3%
SMILES	Vaccinia Venus	NS1 inh	Pf growth 96h	Pf growth 48h	HCV inhibitor	Vaccinia mCherry
COc1ccc(-n2c(COc3ccccc3)nnc2SCc2ccc(C#N)cc2)cc1	.	1.4%	?	11.7µM*	-20.2%	.
CC(C)(C)n1cc(C(=O)c2ccccc2)cc1-c1ccccc1	-22.4%	3.1%	?	11.7µM*	?	-4.2%
COCCNC(=O)c1ccc(N2CCCCC2)c(NS(=O)(=O)c2ccc(C)cc2)c1	-28.3%	-11.4%	400.4%	5.22µM*	22.1%	.
CCN(CC)C(=O)CSc1nc2c(sc(=S)n2-c2ccccc2)c(=O)n1-c1ccc(OC)cc1OC	.	11.4%	?	6.57µM*	?	.
COc1ccc(CCNC(=O)COc2ccc(S(=O)(=O)NC3CCCCC3)cc2Cl)cc1OC	-19.1%	-14.4%	10.4%	11.7µM*	?	-17.1%
Cc1ccc(OCc2nnc(SCC(=O)Nc3cccc4ccccc34)n2-c2ccccc2)cc1	?	?	13.1µM*	?	?	?
CCOc1ccccc1NC(=S)NC1CC2CCC1C2 (stereo not drawn)	-15.9%	-68.2%	5.22µM*	?	-17.3%	-2.0%
CC(=O)c1c(C)[nH]c(C(=O)Nc2nccs2)c1C	?	.	62.4%	364.7%	10µM*	-2.6%
O=S(=O)(c1ccc(N=C2NN=C(c3cc(F)ccc3F)CS2)cc1)N1CCOCC1	-22.0%	.	?	2.33µM*	22.4µM*	?
Cc1ccc(-c2nnc(NC(=O)CCS(=O)(=O)c3ccc(F)cc3)o2)c(C)c1	-14.9%	.	15.1%	11.8%	4.8%	-21.4%
CS(=O)(=O)N1CCN(c2ccc(C(=O)N3CCOCC3)cc2[N+](=O)[O-])CC1	.	3.7%	29.9%	-0.6%	19.0%	.
COC(=O)c1ccc(CN2CCCCC2)cc1	.	3.9%	0.0%	16.3%	2.5%	.
O=C(Nc1cccnc1)c1c(F)c(F)c(F)c(F)c1F	-29.2%	-1.3%	.	?	-29.9%	-29.4%
COc1ccc(-c2noc(CCC(=O)NCCCN3CCN(c4ccccc4F)CC3)n2)cc1	.	.	1.5%	-0.3%	?	.
O=C(CN1C(=O)NC2(CCCC2)C1=O)N1CCN(S(=O)(=O)c2cccc(F)c2)CC1	-9.0%	-3.3%	20.0%	3.2%	18.7%	-16.0%
CNC(=S)N(CCc1c(C)[nH]c2ccc(OC)cc12)Cc1ccco1	.	-1.9%	?	?	-20.1%	.
COc1ccc(NC(=O)CSC2=Nc3ccccc3C3=NC(Cc4ccccc4)C(=O)N23)cc1 (stereo not drawn)	-7.8%	.	.	.	.	-13.9%
CCN(CC)S(=O)(=O)c1ccc(OC)c(NC(=O)c2ccc(OC)c([N+](=O)[O-])c2)c1	-12.8%	.	.	.	-27.6%	-5.9%
